Test results taken from PubChem BioAssay AID1851 (National Center for Advancing Translational Sciences (NCATS), 2009).
In all, about 16,000 compounds went through this assay and about 2,600 (16%) were called active. Not shown: some 20% with an inconclusive outcome. A selection follows. Values without a mark were called inactive. The call rests on the fitted dose curve; in most records, active means well fitted curve in the direction sought with a large enough effect; inconclusive means small, poorly fitted or top-dose-only effect, or effect the other way; inactive means no such curve, though single readings can be large or run the other way. Peptide text beside a SMILES is read from it. * marks the point of attachment. Boc = CC(C)(C)OC(=O)*

target: Cytochrome P450 2D6 (Homo sapiens) (UniProt P10635); assay: Cytochrome panel assay with activity outcomes; conditions: recombinant CYP, pro-luciferin dealkylation, luminescence, p450-cyp2d6; series mostly up to 57.1 µM; activity, negative = inhibition: at the top concentration
On the % scale 0 is the no-effect control and ±100 the full control effect.

Cytochrome P450 2D6 (Homo sapiens), sequence (P10635 whole entry, looked up): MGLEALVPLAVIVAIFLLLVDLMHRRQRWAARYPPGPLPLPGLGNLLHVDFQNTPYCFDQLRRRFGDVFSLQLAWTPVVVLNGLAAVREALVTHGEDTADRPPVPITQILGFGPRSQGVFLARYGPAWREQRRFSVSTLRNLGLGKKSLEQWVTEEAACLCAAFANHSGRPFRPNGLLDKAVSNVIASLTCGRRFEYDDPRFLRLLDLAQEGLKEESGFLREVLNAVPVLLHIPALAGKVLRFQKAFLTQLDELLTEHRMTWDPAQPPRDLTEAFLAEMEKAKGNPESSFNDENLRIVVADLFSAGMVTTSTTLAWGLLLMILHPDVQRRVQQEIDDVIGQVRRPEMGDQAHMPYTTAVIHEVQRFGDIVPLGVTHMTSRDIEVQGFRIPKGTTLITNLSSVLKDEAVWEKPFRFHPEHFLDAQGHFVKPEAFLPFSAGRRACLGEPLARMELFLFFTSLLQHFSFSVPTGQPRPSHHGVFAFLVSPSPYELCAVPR

Row | Structure (SMILES) | activity, negative = inhibition | AC50
1 | CSc1ccc(CNc2ccccc2)cc1 | -14.2% | 
2 | CCC(=O)Nc1ccc2c(c1)C(=O)c1ccccc1C2=O |  | 7080 nM (active)
3 | Cc1cc(C)c(NC(=O)C(C)Sc2nnc(-c3ccco3)n2-c2ccccc2)c(C)c1 (configuration not stated) | -4.41% | 
4 | Nc1ccc(S(=O)(=O)Nc2ccccn2)cc1 | 3.38% [at 25.6 µM] | 
5 | CCCCN(C)CCCNC(=O)CS(=O)Cc1nc(-c2ccc(OC)c(OC)c2)oc1C (configuration not stated) |  | 11200 nM (active)
6 | CCOC(=O)c1c(NC(=O)c2c(Br)cnn2C)c(C#N)nn1-c1ccccc1 | 4.17% | 
7 | O=C(c1cccc(F)c1)N1CCC2(CCCN(c3ccccc3)C2)CC1 | -3.85% | 
8 | COc1ccc2c(c1)N(C[C@@H](C)CN(C)C)c1ccccc1S2 |  | 63.1 nM (active)
9 | CC(=O)c1ccc(N2CCC(c3cc(-c4ccc(Cl)cc4)n[nH]3)CC2)c([N+](=O)[O-])c1 | -10.3% | 
10 | Cn1c(=O)[nH]c(=O)c2c1nc(CN1CCOCC1)n2Cc1ccccc1 | 6.42% | 
11 | CC(C)Cn1c(-c2ccc(Cl)cc2)cnc1SCC(=O)N1CCOCC1 | -14.5% | 
12 | COC(=O)N1CCC2(CC1)CN(C(=O)Nc1cccc(C#N)c1)C2 | 0.446% | 
13 | Cc1cc(C)c2nc3c(c([C@H](O)[C@@H]4CCCCN4)c2c1)CC/C3=C/c1ccc(Cl)cc1 | 0.19% [at 11.4 µM] | 
14 | CCNc1ncc2nc(-c3cn(C)c4ccccc34)c(=O)n(Cc3cccc(OC)c3)c2n1 |  | inactive
15 | CCCN(CCC)CCCNC(=O)CS(=O)Cc1nc(-c2ccc(OC)c(OC)c2)oc1C (configuration not stated) |  | 5010 nM (active)
16 | O=C(Oc1ccccc1)N1CCC2(CC1)CN(c1ccccn1)C2 | -16.7% | 
17 | CCc1nc(N[C@H](C(=O)O)C(C)CC)c2oc3ccccc3c2n1 (some centres not stated) | 8.52% | 
18 | Cc1ccc(Sc2c([N+](=O)[O-])ncn2C)cc1 | 9.72% | 
19 | Cc1ccc(C(=O)ON=C2CCN(S(=O)(=O)c3ccccc3)CC2)cc1 | -18% | 
20 | O=C(c1ccc(Cl)cc1)N1CCN(c2cc(=O)[nH]nc2-c2ccccc2)CC1 | 6.15% | 
21 | CSCC[C@H](NC(=O)CC(C)(C)C)c1nc2ccccc2[nH]1 | -2.27% | 
22 | CCOc1ccc(Cc2nccc3cc(OCC)c(OCC)cc23)cc1OCC | 2.76% [at 25.6 µM] | 
23 | O=C1Cc2c([nH]c3ccc(Br)cc23)-c2ccccc2N1 |  | 398 nM (active)
24 | CS(=O)(=O)N1CCC2(CCN(c3cccc(-c4ccccc4)c3)CC2)CC1 | 18.6% | 
25 | COCCn1c(=O)c(-c2cn(C)c3ccccc23)nc2cncnc21 | -5.12% | 
26 | CC1(C)[C@@H]2CC[C@]1(CC(=O)O)[C@H](Cl)C2 | 6.22% [at 11.4 µM] | 

Row | Structure (SMILES) | activity, negative = inhibition | AC50
27 | O=S(=O)(c1ccccc1)N1CCC[C@@]2(CCN(c3cccc(-c4ccccc4)c3)C2)C1 | -1.58% | 
28 | FC(F)(F)c1cc(-c2ccco2)nc(NCCc2ccccc2)n1 |  | 5010 nM (active)
29 | CCOC(=O)C1(C(=O)O)NC(=O)CC1c1ccccc1 (configuration not stated) | -5.68% | 
30 | CCOC(=O)c1c(O)[nH]c(=O)c(CC)c1C | -17.9% [at 11.4 µM] | 
31 | Cc1ccc(/C=N/NC(=O)CSc2nc3nc(C)cc(C)n3n2)cc1 | 15.2% | 
32 | O=C(N1CCOCC1)N1CCN(c2ccccc2)CC1 | 22.2% | 
33 | O=[N+]([O-])c1cccc(/C=N/Nc2cc(Cl)nc(-c3ccccc3)n2)c1 | 13.8% | 
34 | CCOc1cc(CNCCc2ccc(S(N)(=O)=O)cc2)ccc1OCc1ccc(Cl)cc1 |  | 8910 nM (active)
35 | COC(=O)[C@H]1C[C@@H]1[C@H](NC(=O)c1cc(C)on1)c1ccccc1 | -6.31% | 
36 | CC(C)(C)C(=O)Nc1ccnc(-c2cccnc2)n1 | 15.9% | 
37 | Clc1ccc(-c2nnc(-c3ccc(Br)cc3)c(N3CCSCC3)n2)cc1 | -5.11% | 
38 | CC(C)c1cc(C(F)(F)F)nc(NNc2nc(C(C)C)cc(C(F)(F)F)n2)n1 |  | 126 nM (active)
39 | Cc1ccc2c(c1)N(CCC(=O)NCC1CCCO1)C(=O)CO2 (configuration not stated) | -13.4% | 
40 | CC(C)C(NC(=O)OC(C)(C)C)C(=O)N1CCCC1C(=O)NC(Cc1ccccc1)C(N)=O (stereo not drawn) (Boc-Val-Pro-Phe-NH2; configuration not given here) | -3.72% | 
41 | CC1=C(C(=O)Nc2cccnc2)C(c2cccnc2)n2nc(-c3cccs3)nc2N1 (configuration not stated) | 11.8% | 
42 | COC(=O)c1cc(NC(=O)CC2NC3CCCCC3NC2=O)cc(C(=O)OC)c1 (configuration not stated) | 10.9% | 
43 | Clc1ccc(CSCCc2ccncc2)cc1Cl |  | 316 nM (active)
44 | CC(=O)NNc1nc2ccccc2s1 | -0.0209% | 
45 | Nc1ncnc2c1ncn2[C@@H]1O[C@@H](C(=O)NC2CC2)[C@H](O)[C@@H]1O | 2.36% | 
46 | Cc1noc(C)c1-c1nccc(N(C)Cc2ccco2)n1 | -10.1% | 
47 | CCOc1ccccc1Oc1coc2cc(OC)ccc2c1=O |  | 501 nM (active)
48 | Cc1ccc(C2Nc3ccccc3C(=O)N2Cc2ccco2)cc1 (configuration not stated) | -19% | 
49 | O=C1CCCC=C1[C@H](O)c1ccc([N+](=O)[O-])cc1 | -11.2% [at 11.4 µM] | 
50 | C/C(CCC(=O)OC[C@@H]1O[C@H](C#Cc2ccccc2)C=C[C@@H]1Oc1ccc(C)cc1)=N/OC[C@@H](O)COCc1ccco1 | 5.64% [at 11.4 µM] | 
51 | O=C(c1ccco1)N1CCC2(CCN(Cc3nccs3)CC2)CC1 |  | 1000 nM (active)
52 | CCOC(=O)c1c(NC(=O)C2C3CCC(O3)C2C(=O)O)sc(C)c1-c1ccc(C)cc1 (configuration not stated) | -1.43% | 
